Experimental data from PubChem BioAssay (EPA / NIEHS).
Records with an inconclusive call do not appear. Active and inactive are the calls of the source. How the source made its calls: active means hit-call score of the fitted dose curve at least 0.9, where 1 is the maximum; inconclusive means response in the unintended direction; inactive means score below 0.9.

What follows are compounds tested against human Ephrin type-A Receptor 1 (EphA1), EPHA1 (gene 2041) (UniProt P21709) (assay: NVS_ENZ_hEphA1: NovaScreen (NVS) Enzymatic Assay for human Ephrin type-A Receptor 1 (EphA1) (AID 2283158);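 further: activity is signal loss versus DMSO meaning EphA1 kinase inhibition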).
Outline: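 Biochemical kinase assay run cell-free; 1 h incubation; readout is fluorescence with mobility-shift separation of product. Concentration-response up to 50 uM for actives from a 25 uM screen.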

Chain of human Ephrin type-A Receptor 1 (EphA1), EPHA1 (gene 2041) (P21709 whole entry, looked up): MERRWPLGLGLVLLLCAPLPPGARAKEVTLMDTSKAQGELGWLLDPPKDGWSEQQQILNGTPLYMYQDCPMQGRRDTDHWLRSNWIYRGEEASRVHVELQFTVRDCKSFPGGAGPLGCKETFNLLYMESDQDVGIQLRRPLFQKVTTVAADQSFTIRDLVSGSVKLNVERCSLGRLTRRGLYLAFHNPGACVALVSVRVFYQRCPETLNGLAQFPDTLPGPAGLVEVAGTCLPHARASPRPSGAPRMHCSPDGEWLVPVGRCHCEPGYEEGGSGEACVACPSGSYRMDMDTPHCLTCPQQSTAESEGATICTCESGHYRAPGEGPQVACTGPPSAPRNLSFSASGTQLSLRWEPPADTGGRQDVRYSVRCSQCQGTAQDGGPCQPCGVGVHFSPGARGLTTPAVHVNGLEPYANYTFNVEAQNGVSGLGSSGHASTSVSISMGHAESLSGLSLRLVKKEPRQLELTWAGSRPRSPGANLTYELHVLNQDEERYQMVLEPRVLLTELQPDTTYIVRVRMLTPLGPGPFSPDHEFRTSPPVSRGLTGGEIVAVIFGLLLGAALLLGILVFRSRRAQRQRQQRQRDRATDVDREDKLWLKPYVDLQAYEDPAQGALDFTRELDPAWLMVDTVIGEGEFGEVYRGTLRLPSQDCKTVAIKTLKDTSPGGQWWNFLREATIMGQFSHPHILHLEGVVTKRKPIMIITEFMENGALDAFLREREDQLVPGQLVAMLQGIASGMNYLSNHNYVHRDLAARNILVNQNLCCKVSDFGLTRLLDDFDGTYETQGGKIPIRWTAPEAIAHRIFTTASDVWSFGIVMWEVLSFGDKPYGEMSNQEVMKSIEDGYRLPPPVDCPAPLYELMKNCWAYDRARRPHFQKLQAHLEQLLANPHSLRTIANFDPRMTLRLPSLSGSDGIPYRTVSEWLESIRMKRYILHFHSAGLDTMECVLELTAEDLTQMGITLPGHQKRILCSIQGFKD

SMILES | outcome | AC50
COc1cc2c(cc1OC)[C@@]13CCN4CC5=CCO[C@H]6CC(=O)N2[C@H]1[C@H]6[C@H]5C[C@H]43 | inactive | –
CCc1ccccc1N | inactive | –
C(=NC1CCCCC1)=NC1CCCCC1 | inactive | –
CCCCCCCCC(=O)NCc1ccc(O)c(OC)c1 | inactive | –
Nc1cccc(Cl)c1 | inactive | –
Nc1ccc(-c2ccc(N)c(Cl)c2)cc1Cl | – | 1.28 µM (active)
O=[N+]([O-])c1ccc2c3c(cccc13)CC2 | inactive | –
COP(=S)(OC)Oc1c(Cl)cc(C)cc1Cl | inactive | –
NC(=S)Nc1ccccc1 | – | 41.6 µM (active)
CC(Br)C(=O)O (stereo not drawn) | inactive | –
COc1cccc(C=O)c1 | inactive | –
COP(=S)(OC)Oc1cc(Cl)c(Cl)cc1Cl | inactive | –

What follows are compounds tested against Protein deacetylase HDAC6 (Homo sapiens) (UniProt Q9UBN7) (assay: NVS_ENZ_hHDAC6: NovaScreen (NVS) Enzymatic Assay for human Histone Deacetylase 6 (HDAC6) (AID 2283164)).
Outline: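 Concentration-response runs up to 50 uM followed a duplicate 25 uM single-point screen. Deacetylase activity of recombinant human HDAC6 read by fluorescence after 1 h, with mobility-shift separation of substrate and product; DMSO as baseline.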

Chain of Protein deacetylase HDAC6 (Homo sapiens) (Q9UBN7 whole entry, looked up): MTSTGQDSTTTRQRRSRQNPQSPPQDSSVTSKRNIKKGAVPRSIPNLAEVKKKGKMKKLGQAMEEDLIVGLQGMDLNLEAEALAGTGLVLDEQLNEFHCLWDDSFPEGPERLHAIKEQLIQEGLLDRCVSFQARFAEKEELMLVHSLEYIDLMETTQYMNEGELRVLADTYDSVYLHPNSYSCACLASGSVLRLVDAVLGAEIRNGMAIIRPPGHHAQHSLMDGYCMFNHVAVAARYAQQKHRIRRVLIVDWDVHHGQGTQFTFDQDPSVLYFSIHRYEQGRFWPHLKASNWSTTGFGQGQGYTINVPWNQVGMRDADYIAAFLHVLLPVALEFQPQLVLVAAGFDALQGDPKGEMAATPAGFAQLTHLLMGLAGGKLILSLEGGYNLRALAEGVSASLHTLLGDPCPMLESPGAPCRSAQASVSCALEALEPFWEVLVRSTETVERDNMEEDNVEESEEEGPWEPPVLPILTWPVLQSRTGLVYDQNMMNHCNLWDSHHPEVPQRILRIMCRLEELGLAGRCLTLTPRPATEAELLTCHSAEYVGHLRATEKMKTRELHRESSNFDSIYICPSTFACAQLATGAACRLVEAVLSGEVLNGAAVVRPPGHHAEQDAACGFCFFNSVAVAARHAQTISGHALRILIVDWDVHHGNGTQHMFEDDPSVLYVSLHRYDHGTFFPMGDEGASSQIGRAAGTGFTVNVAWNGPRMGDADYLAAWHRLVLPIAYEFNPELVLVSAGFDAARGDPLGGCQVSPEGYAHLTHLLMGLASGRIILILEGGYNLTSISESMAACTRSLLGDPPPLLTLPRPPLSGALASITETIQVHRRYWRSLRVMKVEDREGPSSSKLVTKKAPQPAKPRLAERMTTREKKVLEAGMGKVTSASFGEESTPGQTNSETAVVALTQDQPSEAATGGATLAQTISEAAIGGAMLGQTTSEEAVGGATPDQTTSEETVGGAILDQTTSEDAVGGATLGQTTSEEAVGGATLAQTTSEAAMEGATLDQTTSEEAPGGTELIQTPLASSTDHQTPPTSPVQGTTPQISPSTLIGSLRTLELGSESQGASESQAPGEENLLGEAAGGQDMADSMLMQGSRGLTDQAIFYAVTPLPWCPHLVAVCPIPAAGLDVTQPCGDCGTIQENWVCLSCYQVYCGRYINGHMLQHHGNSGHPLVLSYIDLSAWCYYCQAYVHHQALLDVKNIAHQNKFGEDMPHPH

SMILES | outcome | AC50
C[C@]12CCC(=O)C[C@@H]1CC[C@@H]1[C@@H]2CC[C@]2(C)[C@@H](O)CC[C@@H]12 | inactive | –
CC(=O)[O][Hg][c]1ccccc1 | – | 2.32 µM (active)
O=C1C2(Cl)C3(Cl)C4(Cl)C(Cl)(Cl)C5(Cl)C3(Cl)C1(Cl)C5(Cl)C24Cl (stereo not drawn) | inactive | –

Each compound was assayed against Glycogen synthase kinase-3 beta (Homo sapiens) (UniProt P49841) (assay: NVS_ENZ_hGSK3b: NovaScreen (NVS) Enzymatic Assay for human Glycogen Synthase Kinase-3 beta (GSK3b) (AID 2283165)).
Outline: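 Recombinant enzyme with specific fluorescent substrate, 1 h, product separated by electrophoretic mobility shift. Primary duplicate screen at 25 uM; actives (e.g. 30% inhibition) followed in singleton concentration-response to 50 uM. Signal loss fitted versus DMSO.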

Chain of Glycogen synthase kinase-3 beta (Homo sapiens) (P49841 whole entry, looked up): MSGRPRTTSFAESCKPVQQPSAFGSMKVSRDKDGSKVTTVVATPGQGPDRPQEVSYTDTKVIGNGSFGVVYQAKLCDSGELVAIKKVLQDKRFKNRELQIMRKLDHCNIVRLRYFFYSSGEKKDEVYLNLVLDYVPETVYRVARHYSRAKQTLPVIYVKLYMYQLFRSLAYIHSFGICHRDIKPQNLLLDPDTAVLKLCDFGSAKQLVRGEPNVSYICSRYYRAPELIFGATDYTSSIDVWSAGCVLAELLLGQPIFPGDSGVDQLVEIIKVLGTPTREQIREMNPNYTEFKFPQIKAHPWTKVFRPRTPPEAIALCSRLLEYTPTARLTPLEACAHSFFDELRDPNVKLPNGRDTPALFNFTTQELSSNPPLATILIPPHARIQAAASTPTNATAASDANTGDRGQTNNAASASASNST

SMILES | outcome
COc1cc(-c2ccc(N)c(OC)c2)ccc1N | inactive
CCCCCCCCc1ccc(O)cc1 | inactive
CC(C)(C)CC(C)(C)c1ccc(O)cc1 | inactive
CC(C)(OO)c1ccccc1 | inactive
O=C1C2(Cl)C3(Cl)C4(Cl)C(Cl)(Cl)C5(Cl)C3(Cl)C1(Cl)C5(Cl)C24Cl (stereo not drawn) | inactive
Cc1ccccc1N | inactive

These compounds were tested against Mitogen-activated protein kinase 3 (Homo sapiens) (UniProt P27361) (assay: NVS_ENZ_hMAPK3: NovaScreen (NVS) Enzymatic Assay for human Mitogen-Activated Protein Kinase 3 (MAPK 3) (AID 2283177)).
Procedure: NVS_ENZ_hMAPK3 is a biochemical, single-readout assay that uses extracted gene-proteins in a cell-free assay. Measurements were taken 1 hour after chemical dosing in a 384-well plate.NVS_ENZ_hMAPK3 is one of one assay component(s) measured or calculated from the NVS_ENZ_hMAPK3 assay. It is designed to make measurements of enzyme activity, a form of enzyme reporter, as detected with fluorescence intensity signals by Fluorescence and electrophoretic mobility shift technology.Data from the assay component NVS_ENZ_hMAPK3 was analyzed into 1 assay endpoint. This assay endpoint, NVS_ENZ_hMAPK3, was analyzed in the positive analysis fitting direction relative to DMSO as the negative control and baseline of activity. Using a type of enzyme reporter, loss-of-signal activity can be used to understand changes in the enzymatic activity as they relate to the gene MAPK3. Furthermore, this assay endpoint can be referred to as a primary readout, because this assay has produced multiple assay endpoints where this one serves a enzymatic activity function. To generalize the intended target to other relatable targets, this assay endpoint is annotated to the kinase intended target family, where the subfamily is serine/threonine kinase.
Binding assays used specific radioligands (tritiated, iodinated) with non-radioactive competitive displacement ligands in agonist or antagonist protocols (as indicated) and various reference compounds and inhibitors to titrate specific binding to receptors and transporters. Most enzyme assays (CYPs, kinases, phosphatases, proteases, HDACs) used recombinant protein and specific substrates (fluorescence mostly, some colorimetric and radioactive) and inhibitors, followed by a biochemical separation of substrate and product. All assays for the biochemical HTS were initially run in duplicate at a single concentration (10 uM for CYP450 assays and 25 uM for all others). […]

Chain of Mitogen-activated protein kinase 3 (Homo sapiens) (P27361 whole entry, looked up): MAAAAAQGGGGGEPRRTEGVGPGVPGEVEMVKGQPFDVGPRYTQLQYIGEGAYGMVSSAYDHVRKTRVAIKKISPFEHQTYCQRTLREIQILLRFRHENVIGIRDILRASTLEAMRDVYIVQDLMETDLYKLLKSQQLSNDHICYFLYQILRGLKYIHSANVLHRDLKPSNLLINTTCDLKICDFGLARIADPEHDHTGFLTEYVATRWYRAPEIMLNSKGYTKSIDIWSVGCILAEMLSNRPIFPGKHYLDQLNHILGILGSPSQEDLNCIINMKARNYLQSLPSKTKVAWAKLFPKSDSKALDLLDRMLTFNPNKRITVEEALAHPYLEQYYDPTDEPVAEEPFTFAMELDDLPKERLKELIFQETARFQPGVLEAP

SMILES | AC50 | outcome
CC12CC1(C)C(=O)N(c1cc(Cl)cc(Cl)c1)C2=O (stereo not drawn) | 40.6 µM (active) | –
C[C@@H]1C[C@@H]([C@H](O)CC2CC(=O)NC(=O)C2)C(=O)[C@@H](C)C1 | – | inactive
Cn1sc(Cl)cc1=O | – | inactive

These compounds were tested against human Matrix Metalloproteinase-1 (MMP1), MMP1 (gene 4312) (UniProt P03956) (assay: NVS_ENZ_hMMP1: NovaScreen (NVS) Enzymatic Assay for human Matrix Metalloproteinase-1 (MMP1) (AID 2283181)).
Outline: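 Cell-free fluorescent substrate assay of human MMP1, read after 1 h. A single 25 uM duplicate screen was followed by concentration series to a maximum of 50 uM for actives meeting threshold; inhibition analysed against DMSO baseline.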

Chain of human Matrix Metalloproteinase-1 (MMP1), MMP1 (gene 4312) (P03956 whole entry, looked up): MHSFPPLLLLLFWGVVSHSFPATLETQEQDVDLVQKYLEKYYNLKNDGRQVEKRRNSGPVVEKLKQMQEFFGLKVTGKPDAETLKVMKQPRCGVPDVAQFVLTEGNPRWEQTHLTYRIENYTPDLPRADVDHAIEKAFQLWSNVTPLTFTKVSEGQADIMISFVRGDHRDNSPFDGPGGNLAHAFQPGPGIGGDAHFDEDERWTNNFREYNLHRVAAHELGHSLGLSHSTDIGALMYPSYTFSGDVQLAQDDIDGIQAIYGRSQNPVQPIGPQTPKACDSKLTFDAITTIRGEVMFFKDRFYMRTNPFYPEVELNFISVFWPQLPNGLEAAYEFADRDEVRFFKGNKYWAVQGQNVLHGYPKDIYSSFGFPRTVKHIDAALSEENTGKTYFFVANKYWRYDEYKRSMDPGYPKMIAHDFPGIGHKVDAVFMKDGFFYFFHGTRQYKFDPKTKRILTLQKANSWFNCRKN

SMILES | AC50 | outcome
CC(=O)[O][Hg][c]1ccccc1 | 6.38 µM (active) | –
O=C(O)C(Cl)(Cl)Cl | – | inactive
CCN1CCC2(CC1)COc1cc3c(cc12)N(C(=O)c1ccc(-c2ccc(-c4nnc(C)o4)cc2C)cc1)CC3 | – | inactive
C=C(C)C(=O)[O][Sn]([CH2]CCC)([CH2]CCC)[CH2]CCC | 3.07 µM (active) | –
